Screening results as filed in PubChem BioAssay.
Sampled rows, rich in hits. Any-hit rate of the full collection: about 1.9%.
Yeast superoxide – caloric restriction mimetics inhibiting age-related superoxide in yeast | S. cerevisiae aged cells, superoxide DHE fluorescence; hits give low values | superoxide response (% of plate mean), % at 10 µM | 330,000 tested, 0.18% active;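 active = superoxide response under a set limit, about three screen SD below normal, cut at about 65% in these data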;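 note: yeast aged for seven days with compound at 30 °C before DHE staining; 100% = average MFI of all compound-treated wells on the plate with controls excluded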
MEX-5 binding – C. elegans MEX-5 TCR-2 RNA binding activity; Q9XUB2; MEX-5/FITC-TCR2 RNA binding, fluorescence polarization; hits give low values; activity score (negative = inhibition of binding), % at 10 µM; 300,000 tested, 0.38% active;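 active = inhibition past about -25% in most replicates, and total fluorescence under double the plate's negative control median, limit read from the data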;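 note: 0% = DMSO and -100% = 5 µM competing unlabeled TCR2 RNA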
Bcl-xL primary – inhibitors of human Bcl-xL; Q07817; GST-Bcl-xL / FITC-Bim BH3 peptide fluorescence polarization; inhibition, % at 10.9 µM; 320,000 tested, 0.7% active;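 active = inhibition above the mean of all tested compounds plus 3 SD, cutoff set per campaign, cut at about 30% in these data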;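 note: 0% = DMSO wells and 100% = unlabeled Bim-BH3 peptide competitor; inhibitors lower millipolarization by displacing the labeled peptide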
MCL1 BIM primary – disrupts human MCL1 binding to BIM-BH3 peptide. Q07820. GST-MCL1 / FITC-Bim-BH3 fluorescence polarization. inhibition, % at 10.9 µM. 320,000 tested, 0.68% active;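 active = inhibition above the mean inhibition of all tested compounds plus 3 SD, set per campaign, cut at about 40% in these data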;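 note: 0% = DMSO wells and 100% = unlabeled Bim-BH3 peptide control; higher means more loss of mP so more displacement of Bim peptide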
LANA-H2A inh – blocks KSHV LANA binding to histone H2A/H2B. inhibition, % (test concentration not listed). cell-free LANA-H2A/H2B peptide, fluorescence polarization. 320,000 tested, 0.6% active. Q9QR71; in the data active = inhibition mostly above about 10%, no sharp cut-off; inactive = mostly below about 6.7%
GLD-1 RNA inh – GLD-1-TGE RNA interaction inhibition (C. elegans); Q17339; purified GLD-1 + fluorescein TGE RNA, fluorescence polarization; inhibition, % at 5.96 µM; 320,000 tested, 0.44% active; AID 2280;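 active = percent inhibition above a per-plate cutoff, the plate mean of test compounds plus 3 SD, cut at about 30% in these data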;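 note: 0% = DMSO wells with GLD-1 and probe and 100% = wells lacking GLD-1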
Target sequence (Q17339 whole entry, looked up): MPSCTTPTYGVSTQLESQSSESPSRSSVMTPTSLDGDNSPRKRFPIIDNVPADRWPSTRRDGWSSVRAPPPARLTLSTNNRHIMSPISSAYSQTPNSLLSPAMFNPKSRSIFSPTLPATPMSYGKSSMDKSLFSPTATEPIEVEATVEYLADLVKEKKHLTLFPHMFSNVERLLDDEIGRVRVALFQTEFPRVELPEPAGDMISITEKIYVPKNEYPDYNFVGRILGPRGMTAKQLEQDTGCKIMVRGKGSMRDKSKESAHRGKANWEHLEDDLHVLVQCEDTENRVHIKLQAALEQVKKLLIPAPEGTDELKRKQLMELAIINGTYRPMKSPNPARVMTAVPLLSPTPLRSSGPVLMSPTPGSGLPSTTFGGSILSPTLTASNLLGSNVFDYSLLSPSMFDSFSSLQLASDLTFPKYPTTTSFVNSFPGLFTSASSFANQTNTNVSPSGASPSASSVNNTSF
Numbers without * were called inactive; x = no result shown; ! = not active in a repeat.

SMILES	Yeast superoxide	MEX-5 binding	Bcl-xL primary	MCL1 BIM primary	LANA-H2A inh	GLD-1 RNA inh
Cc1c(-c2ccccc2)oc2c(C(=O)OCC(=O)Nc3ccc(C(N)=O)cc3)cccc2c1=O	92	-6	16	-2	28*	3
O=c1c([N+](=O)[O-])c[nH]c2ccccc12	93	-2	11	12	15*	4
Cc1cc(C(=O)NNC(=O)c2cccc([N+](=O)[O-])c2)n[nH]1	76	x	0	10	0	-1
Cc1cc(SCC(=O)N2CCN(C(=O)c3ccco3)CC2)c(C)cc1Br	102	x	-2	-1	45*	-2
COc1ccc(NC(=O)CSc2nc3c([nH]c4ccccc43)c(=O)n2C)cc1	98	0	2	8	11*	3
CCc1cccc(C)c1NC(=O)c1cc(C)oc1C	109	0	5	3	2	1
CC(=O)Nc1ccc(S(=O)(=O)NCCC(=O)NCC2COc3ccccc3O2)cc1 (stereo unspecified)	94	1	2	1	11	5
COc1cc(/C=C(/C#N)c2nc3ccccc3[nH]2)ccc1OCc1ccc(C(=O)O)o1	107	-2	-3	-11	-2	3
O=C(NCCc1ccccc1)c1ccc2c(c1)S(=O)(=O)c1cc(Cl)ccc1C2=O	96	x	3	1	1	2
Cn1ncc(N)c1C(=O)Nc1cccc(C(F)(F)F)c1	83	-2	41*	7	2	4
COc1ccc(C2c3c(n[nH]c3C)CC(C)(O)C2C(C)=O)cc1OC (stereo unspecified)	106	-4	-1	-1	10*	0
COCCCNC(=O)/C(C#N)=C/c1c(N2CCN(c3cccc(Cl)c3)CC2)nc2c(C)cccn2c1=O	110	1	10	7	-1	-6
O=C1OC(CC(=O)N(Cc2nnc(-c3ccc(Cl)cc3)o2)C2CC2)c2ccccc21 (stereo unspecified)	86	x	3	-4	8	0
CC(CN1CCC(n2nccc2NC(=O)c2ccccc2Cl)CC1)c1ccccc1 (stereo unspecified)	104	-18	33*	33	-3	6
COc1cccc(NC(=S)NC(=O)/C=C/c2ccco2)c1	105	-11	19	36	-1	18
Cc1nn(C(C)C(=O)NCCc2cccs2)c(=O)c2nn(-c3ccccc3)c(C)c12 (stereo unspecified)	97	-2	3	0	-4	0
CN(C(=O)CSc1nc(-c2ccc(C(C)(C)C)cc2)c(C#N)c(=O)[nH]1)C1CCCCC1	105	-2	3	7	1	-5
CC(=O)c1c(C)[nH]c(C(=O)Nc2cccc(C)n2)c1C	98	0	0	3	9.4*	-7
O=C(Nc1cccc(Cl)c1)NC1CCN(C2CCCCC2)C1 (stereo unspecified)	94	-1	-2	3	-2	3
O=C(COC(=O)Cc1ccccc1F)Nc1ccc2c(c1)OCCO2	110	2	4	1	-3	-5
COCCCn1c(Cc2ccccc2)nnc1SCC(=O)N1CCCCC1	117	-1	2	7	79*	-3
COc1cccc(CNC(=O)c2ccc(NC(=O)CC3SC(N4CCCC4)=NC3=O)cc2)c1 (stereo unspecified)	99	x	9	8	39*	2
Cc1ccc2c(c1)-n1c(nc3cc(F)ccc3c1=O)C(Cc1ccc(O)cc1)NC2=O (stereo unspecified)	102	x	x	x	0	1
Oc1c(Cl)cc(Cl)cc1CNn1cnnc1	98	-2	5	-7	x	1
Cn1c(=O)[nH]c(=O)c2c1nc(N1CCNCC1)n2Cc1cccc2ccccc12	93	1	4	10	18*	10
SMILES	Yeast superoxide	MEX-5 binding	Bcl-xL primary	MCL1 BIM primary	LANA-H2A inh	GLD-1 RNA inh
Cc1c(N)cccc1[N+](=O)[O-]	102	x	7	7	-7	-9
COc1ccc([C@H]2C(C(=O)O)=C[C@@H](C(C)(C)C)N2S(=O)(=O)c2ccc(C)cc2)cc1OC	101	x	x	x	x	2
Cc1cc(-c2ccccc2)[nH]c(=O)c1C#N	113	3	2	-4	3	2
N#CCN1CCC(c2cc(-c3ccco3)n[nH]2)CC1	106	-1	38*	33	1	29
Cc1ccc(-c2ccccc2)n1-c1ccc(C(=O)O)cc1	96	-3	9	10	8	3
CN1CC=C2C(C#N)=C(N)C(C#N)(C#N)C(Cc3ccccc3)C2C1 (stereo unspecified)	110	-69*	118*	129*	1	69*
CC(=O)N(Cc1ccccc1)c1ncc2c(n1)c(=O)c(C#N)c1ccccn12	116	-8	34*	45*	1	18
O=C(N/N=C/c1ccc(Cl)cc1Cl)c1ccncc1	104	-2	-2	1	-1	-3
COCCCn1c(SCC(=O)Nc2ccc(NC(=O)c3ccco3)c(OC)c2)nc2ccccc2c1=O	105	-1	-1	-7	28*	-9
O=C(CCC(=O)N1CCOCC1)NCc1cccc(C(F)(F)F)c1	86	x	3	-3	22*	4
CCOC(=O)c1ccc(N2C(=O)C3C(C2=O)C(C(=O)c2ccc(Cl)cc2)N2CCCC32)cc1 (stereo unspecified)	106	-6	58*	36	3	21
COc1cc(NC(=O)[C@H]2CSCN2C(=O)[C@@H]2CCC(=O)N2)cc(OC)c1OC	86	-1	7	4	14*	0
O=C(COC(=O)c1ccc([N+](=O)[O-])o1)NCc1ccc2c(c1)OCO2	135	x	x	x	1	6
O=C(CN1c2ccccc2Sc2ccccc21)NNC(=S)Nc1ccc(Cl)cc1	87	-1	10	6	-1	4
COc1cc(-c2ccc3oc(-c4cccc(C)c4)c(C#CC4(O)CCCCC4)c3c2)cc(OC)c1OC	88	x	x	x	-3	-3
CCOc1ccc(S(=O)(=O)Nc2ccc(O)c(Sc3ncn[nH]3)c2)cc1	84	-4	6	4	-12	0
CC1CCN(C(=O)CN2C(=O)NC3(CCC(C)CC3)C2=O)CC1 (stereo unspecified)	102	x	1	1	5	4
CC(C)c1ccc(NC(=O)CSc2nnc(-c3ccccn3)n2C)cc1	95	0	2	-7	4	7
CN(C)c1ccc(/C=N/NC(N)=S)cc1[N+](=O)[O-]	97	1	-3	6	25*	3
C/C=C/c1ccc(OCCCCN2CCN(CC)CC2)c(OC)c1	116	-4	1	-1	2	7
O=C1COc2ccccc2N1Cc1c(F)cccc1Cl	85	2	47*	8	-1	-2
O=C1CC(=C(c2ccccc2)c2ccccc2)C(=O)N1CCCN1CCN(c2cccc(Cl)c2)CC1	97	5	2	0	0	-1
